This is one part of a sample in which hits are shown more often than they occur.
RVFV N-RNA inh: inhibitors of Rift Valley Fever Virus nucleocapsid-RNA interaction; P21700; RVFV N-RNA binding, fluorescence polarization; stronger effect = lower value; % bound, % (no concentration beside the values); 20,000 tested, 0.1% active; AID 651828; in the data active = % bound below about 75%
Active calls of the source: *.

SMILES | RVFV N-RNA inh
COC(=O)c1sccc1NC(=O)c1ccc(F)cc1 | 94
COc1ccc(-c2nc3scc(CCNS(=O)(=O)N(C)C)n3n2)cc1 | 98
CSc1ccnc2c1c(=O)n(C)c(=O)n2C | 99
COC(=O)C1=C(C)NC(=S)NC1/C=C/c1ccccc1 (stereo unspecified) | 96
C=CCn1c(CNC=O)nc2ccccc21 | 98
Cc1ccc(C2=NNC(=O)CC2)cc1C | 85
Cn1cc(C(=O)N/N=C/c2ccc(Cl)cc2Cl)ccc1=O | 95
CC1(C)CC(=O)c2sc(NC(=O)CN3CCN(C(=O)c4ccco4)CC3)nc2C1 | 94
CCOC(=O)c1c(C)n(-c2ccc(OC)cc2)c2ccc(Oc3ncccc3C#N)cc12 | 91
O=C(CSc1ccc2nnc(-c3ccncc3)n2n1)N1CCCC1 | 96
O=C1c2ccccc2C(=O)N1CCc1nn2c(-c3cccnc3)nnc2s1 | 98
CCCN1CCC2(CC1)C1CN(CCC)CC=C1C(C#N)=C(N)C2(C#N)C#N (stereo unspecified) | 54*
O=C(O)c1ccc(C23CC4CC(CC(C4)C2)C3)o1 | 99
O=S(=O)(NCc1cc(F)cc2c1OCOC2)c1cccc2nonc12 | 96
CCn1nc(C)cc1C(=O)n1nc(C)c(Sc2ccc(C(F)(F)F)cn2)c1C | 94
Cc1cccc(N2C(=O)c3ccc(Oc4ccc5c(c4)C(=O)N(c4cccc(C)n4)C5=O)cc3C2=O)n1 | 88
CCN(CC)Cc1c(O)ccc2c1O/C(=C\c1ccccc1Cl)C2=O | 51*
Cc1ccsc1/C=N/NC(=O)CN1CCSCC1 | 92
CC(C)C(=O)Nc1cccc(C(=O)Nc2ccccc2)c1 | 98
O=C(CC1S/C(=N/N=C/c2ccco2)NC1=O)Nc1ccc(Cl)cc1 (stereo unspecified) | 73*
Fc1ccc(OCCc2nc(-c3ccc(C4SCCS4)cc3)no2)cc1 | 89
Cc1nn(-c2ccccc2)nc1CNC(=O)c1ccc2nsnc2c1 | 99
CC1Oc2ccccc2C=C1/C=C(\C#N)C(=O)N1CCCCC1 (stereo unspecified) | 96
COC(=O)CNc1cc[nH]c(=O)c1C#N | 105
COCC(=O)Oc1c(Sc2c(F)c(F)c(F)c(F)c2F)c(C)nn1C(C)(C)C | 91
SMILES | RVFV N-RNA inh
CC1=C(C(N)=O)C(/C=C/c2ccccc2)n2ncnc2N1 (stereo unspecified) | 29*
COc1ccc(O)cc1 | 99
CCCN(C)S(=O)(=O)c1ccc(I)cc1 | 100
CCOc1ccnc(SCC(=O)CC(=O)c2ccccc2)c1C#N | 94
CC1CCN(Cc2c(O)ccc3c2O/C(=C\c2ccccc2)C3=O)CC1 | 56*
COc1ccc(CCC(C)N2CCN(c3cc(C)ccc3C)CC2)cc1 (stereo unspecified) | 97
CCOC(=O)C(=O)c1c(O)[nH]c2ccccc12 | 90
Cn1nnc(-c2ccc(C(=O)O)cc2)n1 | 98
C/C=N/N=C1/NC(=O)C(CC(=O)Nc2cccc(C)c2C)S1 (stereo unspecified) | 101
COc1cc(C=C2C(=O)NC(=O)NC2=O)cc(Cl)c1OCC(=O)O | 95
Cc1cc(C)nc(N/C=C(\C#N)C(=O)c2ccoc2C)n1 | 96
Cn1c2ccccc2c2[nH]c3ccccc3c21 | 91
Cc1ccc(-n2nnc3c(=O)n(CC(=O)N4CC(C)OC(C)C4)cnc32)cc1Cl (stereo unspecified) | 93
C[C@H](N)CN1CCc2ccc(Br)cc21 | 72*
CCN(CC)CCCC(C)Nc1c2ccc(Cl)cc2nc2ccc(OC)cc12 (stereo unspecified) | 34*
COC(=O)c1ccsc1NC(=O)CC1SC(N)=NC1=O (stereo unspecified) | 89
C=CCN(Cc1nc(-c2ccccc2)no1)C(=O)COc1ccccc1 | 95
CC(C)CC(N)=O | 104
CCOC(=O)c1ccsc1NC(=O)CN1C(=O)c2ccccc2C1=O | 93
CN1C(=O)/C(=C/c2ccco2)N(C)C1=S | 96
Cc1nn(-c2ccccc2)c2ncc(C(=O)N3CCN(C)CC3)c(Cl)c12 | 96
COc1ccc(CNc2ccc(NC(=O)c3ccco3)c(C)c2)cc1 | 102
CC1=C(C(N)=O)C(c2ccccc2F)NC(=O)N1 (stereo unspecified) | 89
CC[C@@]1(O)C(=O)OCc2c1cc1n(c2=O)Cc2cc3c(CN(C)C)c(O)ccc3nc2-1 | 44*
CCCCCn1c(SCC(=O)N2CCC(C(F)(F)F)CC2)n[nH]c1=O | 99
SMILES | RVFV N-RNA inh
CCN(CC)Cc1c(O)ccc2cc(-c3ccc(OC)c(OC)c3)c(=O)oc12 | 93
C=CCSc1nc2ccccc2c(=O)n1CC=C | 100
CN1CCN(NC(NC(=O)c2cccnc2)(C(F)(F)F)C(F)(F)F)CC1 | 95
O=C1/C(=C/c2ccccc2)Oc2c1ccc(O)c2CN1CCOCC1 | 53*
Cc1ccc(N2CC(=O)N(C)C2=S)cc1 | 92
CCOC(=O)/C(C#N)=C/N1CCCC1c1cccs1 (stereo unspecified) | 92
COc1ccc(C2=CC(=O)C=CC2=O)cc1 | 52*
C=CCN(CC=C)C(=O)CSc1nnc(N)s1 | 99
CN(C)Cc1c(O)ccc2c1O/C(=C\c1ccccc1)C2=O | 48*

Source: PubChem (ICCB-Longwood Screening Facility, Harvard Medical School)
